Measurements reported in PubChem BioAssay (NCI).
About 83,000 compounds went through this panel and 20% of them were active in at least one assay; those are over-represented in the sample as a whole.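 Treatment: one concentration, 48 hours, 96-well format. Scoring: percent growth, with anything below 10 considered active.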 Calls of active or inactive are those of the source.

What follows are molecules tested on CCRF-CEM leukemia (assay: NCI-60 one-dose screen, 48 h (100 = growth as untreated, 0 = no growth, -100 = all killed)). Conditions: 10 µM unless noted.
With `CCOC(=O)c1cc(C(=O)c2ccc(Br)cc2)n2ccc(/C=C/c3cc[n+](CC(=O)c4ccc(OC)cc4)cc3)cc12` the growth was -23.7% (active). In the case of `COc1ccc(/C=C/c2nc(Nc3ccc(S(=O)(=O)Nc4nc(C)cc(C)n4)cc3)c3ccccc3n2)cc1`, the growth is reported as 61.5% (inactive). `Cc1ccc(C(=O)/C(=C/c2ccc([N+](=O)[O-])cc2)SCc2ccc(Cl)cc2)cc1` was tested, and the growth was 8.74% (active). In the case of `O=C1c2c(c3c4cccc(F)c4[nH]c3c3ccc4ccccc4c23)C(=O)N1O`, the growth is reported as 7.09% (active). With `COc1ccc(C(=O)C2C(C#N)C(C#N)C3C=Cc4ccccc4N32)cc1` (stereo unspecified) the growth was 16.2% (inactive). For `CCOC(=O)CC1CSC(N/N=C/c2ccc(-n3cccn3)cc2)=N1` (stereo unspecified), the growth was 94.1% (inactive). In the case of `CC(C)N1C(=O)/C(=C2\SC(=S)N(C(C)C)C2=O)SC1=S`, the growth is reported as 87.8% (inactive). With `CC(C)(C)[Si](C)(C)OC1[C@@H](O[Si](C)(C)C(C)(C)C)[C@@H](CNC(=O)NC(=O)CCl)O[C@H]1n1cnc2c(NC(=O)Nc3ccccc3)ncnc21` (stereo partly specified) the growth was -37.9% (active). `COc1ccc(-c2nc3sccn3c2/C=C/C(=O)c2ccc3c(c2)OCO3)cc1` was tested, and the growth was 18.3% (inactive). In the case of `O=C1c2ccccc2C(=O)c2c([N+](=O)[O-])ccc(Cl)c21`, the growth is reported as 63.2% (inactive). `COc1ccc(/C=C/c2nc(Nc3cccc(NC(C)=O)c3)c3ccccc3n2)cc1` was tested, and the growth was 82.5% (inactive). With `Cc1ccc(-n2nc3c(c(C#N)c2=O)CC(c2ccccc2[N+](=O)[O-])C([N+](=O)[O-])=C3O)cc1` (stereo unspecified) the growth was 88.2% (inactive). `COc1cc(OC)cc(C(=O)C[n+]2cccc3cc[nH]c32)c1` was tested, and the growth was 99.2% (inactive).

What follows are molecules tested on MOLT-4 leukemia in the same assay as above. Conditions: 10 µM unless noted.
For `COc1ccc(/C=C/c2nc(Nc3ccc(S(=O)(=O)Nc4cc(C)on4)cc3)c3ccccc3n2)cc1`, the growth was 70.6% (inactive). In the case of `NS(=O)(=O)c1ccc(CCN2C(=O)c3cc(Cl)c(Cl)cc3C2=O)cc1`, the growth is reported as 92.4% (inactive). `C/C=C(\C)C(=O)NC1=CC[C@@]2(C)C(=CCC3C2CC[C@@]2(C)C3CC[C@@H]2C(C)N(C)C)C1=O` (stereo partly specified) was tested, and the growth was 47% (inactive). With `O=c1c2c(c(=O)n1O)c1c3ccc[nH]c3nc1c1nc3[nH]cccc3c12` the growth was 43.7% (inactive). `Cc1ccc(C(=O)/C(=C\c2ccc([N+](=O)[O-])cc2)S(=O)Cc2ccc(F)cc2)cc1` (stereo unspecified) was tested, and the growth was 1.47% (active). In the case of `O=C(Nc1ncc(Cc2cc(Cl)ccc2Cl)s1)c1cccs1`, the growth is reported as 63.2% (inactive). In the case of `O=C(C[n+]1cccc2ccccc21)c1ccc(O)c(O)c1`, the growth is reported as 6.56% (active). For `OCc1cnccc1NCCCCOc1ccc(Oc2ccccc2)cc1`, the growth was 45.1% (inactive). `Oc1cccc(CCc2ccc(Oc3cc(CCc4cccc(O)c4)cc(O)c3O)cc2)c1` was tested, and the growth was 18% (inactive). For `CC/C(=C\c1ccc(OC)cc1)C(=O)c1ccc(OC)cc1`, the growth was 91.5% (inactive). For `CN1C(N2CCN(S(=O)(=O)c3ccccc3)CC2)=NS(=O)(=O)c2ccccc21`, the growth was 178% (inactive). `O=C1Nc2ccc(F)cc2/C1=C\c1c(-c2ccccc2)nc2ccccn12` was tested, and the growth was 51% (inactive). For `O=C(Cn1c(C(=O)c2ccccc2)nc2ccccc21)c1ccc(F)cc1`, the growth was 21.3% (inactive). In the case of `COc1ccc(C(=O)c2nc3ccccc3n2CC(=O)c2ccc(Cl)cc2)cc1`, the growth is reported as 17.2% (inactive). For `CC(=O)[C@@H]1CC[C@]2(C(N)=O)CC[C@]3(C)[C@H](CC[C@@H]4[C@@]5(C)CCCNC(C)(C)[C@@H]5CC[C@]43C)[C@@H]12`, the growth was 60.5% (inactive). `Oc1c(Cl)cc(Cl)c(Cl)c1CNCCNCc1c(O)c(Cl)cc(Cl)c1Cl` was tested, and the growth was 10% (inactive). For `O=C1Nc2cc(Cl)ccc2/C1=C\c1c(-c2ccc(F)cc2)nc2ccccn12`, the growth was -4.44% (active). For `O=C(NO)c1ccc(-n2nc(-c3ccccc3)c3ccccc32)cc1`, the growth was 26.9% (inactive). `O=C(CNCCN1CCOCC1)N1c2cccc3cccc(c23)N(C(=O)CNCCN2CCOCC2)C1c1cn(-c2ccccc2)nc1-c1cccc([N+](=O)[O-])c1` was tested, and the growth was 48.5% (inactive). With `O=C1c2cccc3c(-c4ccc5c(c4)ncn5C4CCCCC4)ccc(c23)C(=O)N1CCO` the growth was 71.9% (inactive). `CC(=O)Oc1ccc(/C=N/NC(N)=S)nc1` was tested, and the growth was 56% (inactive). With `NC(=S)N1N=C(c2ccccc2)CC1c1cn(-c2ccccc2)nc1-c1ccc(OCc2ccccc2)cc1` (stereo unspecified) the growth was 98.7% (inactive). In the case of `Cc1ccc(-c2nc3ccccn3c2/C=C2/C(=O)Nc3cc(Cl)ccc32)cc1`, the growth is reported as 53.4% (inactive). In the case of `Clc1ccc(-c2ccc(CNCC3CCNCC3)o2)c(-c2ccccc2)c1`, the growth is reported as -62.7% (active). With `CC(=O)[C@H]1CCC/C=C/[C@@H]2C[C@H](O)C[C@H]2[C@H](O)/C=C/C(=O)O1` the growth was -41.3% (active). In the case of `CCOC(=O)c1cc(C(=O)c2ccc(Br)cc2)n2ccc(/C=C/c3cc[n+](CC(=O)c4ccc(OC)cc4)cc3)cc12`, the growth is reported as 68.3% (inactive). `COc1ccc(/C=C/c2nc(Nc3ccc(S(=O)(=O)Nc4nc(C)cc(C)n4)cc3)c3ccccc3n2)cc1` was tested, and the growth was 65.7% (inactive). `Cc1ccc(C(=O)/C(=C/c2ccc([N+](=O)[O-])cc2)SCc2ccc(Cl)cc2)cc1` was tested, and the growth was 19.8% (inactive). In the case of `O=C1c2c(c3c4cccc(F)c4[nH]c3c3ccc4ccccc4c23)C(=O)N1O`, the growth is reported as 3.29% (active). For `COc1ccc(C(=O)C2C(C#N)C(C#N)C3C=Cc4ccccc4N32)cc1` (stereo unspecified), the growth was 37.5% (inactive). For `CCOC(=O)CC1CSC(N/N=C/c2ccc(-n3cccn3)cc2)=N1` (stereo unspecified), the growth was 97.3% (inactive). In the case of `CC(C)N1C(=O)/C(=C2\SC(=S)N(C(C)C)C2=O)SC1=S`, the growth is reported as 101% (inactive). `CC(C)(C)[Si](C)(C)OC1[C@@H](O[Si](C)(C)C(C)(C)C)[C@@H](CNC(=O)NC(=O)CCl)O[C@H]1n1cnc2c(NC(=O)Nc3ccccc3)ncnc21` (stereo partly specified) was tested, and the growth was -43.8% (active). For `COc1ccc(-c2nc3sccn3c2/C=C/C(=O)c2ccc3c(c2)OCO3)cc1`, the growth was 37.3% (inactive). For `O=C1c2ccccc2C(=O)c2c([N+](=O)[O-])ccc(Cl)c21`, the growth was 86.2% (inactive). With `COc1ccc(/C=C/c2nc(Nc3cccc(NC(C)=O)c3)c3ccccc3n2)cc1` the growth was 87% (inactive). In the case of `Cc1ccc(-n2nc3c(c(C#N)c2=O)CC(c2ccccc2[N+](=O)[O-])C([N+](=O)[O-])=C3O)cc1` (stereo unspecified), the growth is reported as 87.6% (inactive). With `COc1cc(OC)cc(C(=O)C[n+]2cccc3cc[nH]c32)c1` the growth was 105% (inactive).
